Results taken from the supplement of paper PMC12645437, “Orthogonal IMiD-Degron Pairs Induce Selective Protein Degradation in Cells” (ACS Chemical Biology, 2025).
Over roughly 8,300 sequences, “log2 fold change of degron read counts, EGFP-low vs EGFP+ sorted cells (limma voom), compound-induced degradation” has its median near -1.1; the highest 2% begin near 3.2. The list comes from a sample in which the highest values are over-represented; it also holds similar and randomly drawn sequences.

T1: CRBN, Q96SW2
T1 chain: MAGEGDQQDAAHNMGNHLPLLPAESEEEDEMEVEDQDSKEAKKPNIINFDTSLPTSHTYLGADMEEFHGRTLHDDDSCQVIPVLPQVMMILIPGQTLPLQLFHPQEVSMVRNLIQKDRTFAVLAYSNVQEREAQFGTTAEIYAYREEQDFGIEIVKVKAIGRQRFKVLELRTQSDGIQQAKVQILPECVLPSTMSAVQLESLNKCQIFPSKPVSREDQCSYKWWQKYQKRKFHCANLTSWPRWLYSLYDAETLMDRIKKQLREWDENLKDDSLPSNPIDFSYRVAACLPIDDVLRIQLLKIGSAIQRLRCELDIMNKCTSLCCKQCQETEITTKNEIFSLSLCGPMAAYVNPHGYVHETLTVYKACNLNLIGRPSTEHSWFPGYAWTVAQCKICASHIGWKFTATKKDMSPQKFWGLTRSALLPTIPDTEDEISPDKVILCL


Biological target: T1, CRBN, Q96SW2
Assay: log2 fold change of degron read counts, EGFP-low vs EGFP+ sorted cells (limma voom), compound-induced degradation; higher = more compound-induced degradation of the degron-EGFP fusion; degrons are variants of IKZF1/3 zinc finger 2; compound dose not given here
Conditions: Jurkat, 18 h
[1] = compound: compound 19 (5-tert-butyl-thalidomide)
[2] = compound: compound 22 (5-morpholino-thalidomide)
[3] = compound: compound 33 (diphenyl IMiD analogue)
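Further: pooled lentiviral library of zinc finger degron-EGFP fusions in mCherry-positive Jurkat cells, FACS-sorted after compound exposure, with degron abundance counted by next-generation sequencing.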

Row | Sequence | log2 fold change of degron read counts [1] | log2 fold change of degron read counts [2] | log2 fold change of degron read counts [3] | log2 fold change of degron read counts (compound: thalidomide)
1 | LFCNQCGFYCTQKGNLLRHIKL [46L_47F_49N_50Q_52G_53F_54Y_55C_67L_, Q9UKT9] | -0.734 | -0.67 | -0.837 | -0.422
2 | FECPICGARFTQKGNLLRHIKL [46F_47E_49P_50I_52G_53A_54R_55F_67L_, Q9UKT9] | 0.918 | -0.107 | 1.75 | 3.37
3 | FGCPICGARFTQKGNLLRHIKL [46F_47G_49P_50I_52G_53A_54R_55F_67L_, Q9UKT9] | 3.39 | 2.28 | 0.0226 | 1.05
4 | FYCPICGARFTQKGNLLRHIKL [46F_47Y_49P_50I_52G_53A_54R_55F_67L_, Q9UKT9] | 2.38 | 2.5 | 0.405 | -0.0683
5 | FSCPICGALFTQKGNLLRHIKL [46F_47S_49P_50I_52G_53A_54L_55F_67L_, Q9UKT9] | 0.486 | -0.0754 | 2.59 | 0.134
6 | FLCPICGARFTQKGNLLRHIKL [46F_47L_49P_50I_52G_53A_54R_55F_67L_, Q9UKT9] | 0.407 | -0.333 | 0.469 | 1.92
7 | FRCPICGARFTQKGNLLRHIKL [46F_47R_49P_50I_52G_53A_54R_55F_67L_, Q9UKT9] | -0.853 | -0.665 | -0.334 | 0.377
8 | FVCPICGARFTQKGNLLRHIKL [46F_47V_49P_50I_52G_53A_54R_55F_67L_, Q9UKT9] | 0.924 | 2.47 | 0.874 | 2.71
9 | FQCPICGALFTQKGNLLRHIKL [46F_47Q_49P_50I_52G_53A_54L_55F_67L_, Q9UKT9] | -1.04 | 1.75 | 1.86 | 3.37
10 | FSCPICGARFTQKGNLLRHIKL [46F_47S_49P_50I_52G_53A_54R_55F_67L_, Q9UKT9] | 2.63 | 2.4 | 0.555 | 1.65
11 | FWCPICGARFTQKGNLLRHIKL [46F_47W_49P_50I_52G_53A_54R_55F_67L_, Q9UKT9] | 2.78 | 3.66 | 1.23 | 1.15
12 | FNCPICGARFTQKGNLLRHIKL [46F_47N_49P_50I_52G_53A_54R_55F_67L_, Q9UKT9] | 2.1 | 1.39 | -0.35 | 0.971
13 | FVCPICGALFTQKGNLLRHIKL [46F_47V_49P_50I_52G_53A_54L_55F_67L_, Q9UKT9] | -0.961 | 0.498 | 1.25 | 1.5
14 | FWCNQCGRQFTQKGNLLRHIKL [46F_47W_49N_50Q_52G_53R_54Q_55F_67L_, Q9UKT9] | -1.77 | -1.3 | -1.46 | -1.87
15 | FACEICGRNFTQKGNLLRHIKL [46F_47A_49E_50I_52G_53R_54N_55F_67L_, Q9UKT9] | -0.441 | -1.8 | -2.25 | -1.66
16 | FICNVCGALFTQKGNLLRHIKL [46F_47I_49N_50V_52G_53A_54L_55F_67L_, Q9UKT9] | -2.12 | -1.66 | 0.0338 | -0.727
17 | FVCDICGALFTQKGNLLRHIKL [46F_47V_49D_50I_52G_53A_54L_55F_67L_, Q9UKT9] | -1.73 | -0.858 | -0.0343 | -0.433
18 | FCCPICGRFFTQKGNLLRHIKL [46F_47C_49P_50I_52G_53R_54F_55F_67L_, Q9UKT9] | -0.555 | -0.77 | 0.987 | -0.278
